PubChem BioAssay (NCATS)
Records with an inconclusive call do not appear. Entries that show only a call come without a potency. The source made the active and inactive calls. The call rests on the fitted dose curve; in most records, active means well fitted curve in the direction sought with a large enough effect; inconclusive means small, poorly fitted or top-dose-only effect, or another doubt; inactive means no such curve, though single readings can be large; an effect the other way counts as inactive or inconclusive.

experiment: qHTS of pediatric cancer cell lines to identify multiple opportunities for drug repurposing: Confirmatory screen for RD cells (AID 1347124); conditions: RD rhabdomyosarcoma cell viability; series mostly up to 45.9 µM;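 further: cells exposed to compound for 48 h before viability readout; nearly all actives have a fitted effect of over 65% in size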
Method in brief: (§1)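 Cells (500-1,000/well) rested 5 h, then received compounds for 48 h; metabolically active cells were measured by CellTiter-Glo luminescence. Final concentrations spanned up to 46 µM (MIPE, 11-point) or 0.59 nM-46 µM (NPC, 8-point) in primary screens, 11-point in follow-ups.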
Potency means the concentration at half of the fitted maximal effect.

SMILES	Potency
Nc1nc(F)nc2c1ncn2[C@@H]1O[C@H](CO)[C@@H](O)[C@@H]1O	1.65 µM (active)
Cc1cccc(N(C)C(=S)Oc2ccc3ccccc3c2)c1	inactive
CCCCOc1ccc(CC(=O)NO)cc1	inactive
S=P(N1CC1)(N1CC1)N1CC1	inactive
O=C(NCC1CN(c2ccc(N3CCOCC3=O)cc2)C(=O)O1)c1ccc(Cl)s1 (configuration not stated)	inactive
CCOC(=O)c1ccc(C#Cc2ccc3c(c2)C(C)(C)CCS3)nc1	inactive
Nc1nc(N)nc(-c2cc(Cl)ccc2Cl)n1	inactive
COc1cc([C@@H]2c3cc4c(cc3[C@H](O)[C@H]3COC(=O)[C@H]23)OCO4)cc(OC)c1OC	0.0414 µM (active)

experiment: qHTS of pediatric cancer cell lines to identify multiple opportunities for drug repurposing: Confirmatory screen for Rh18 cells (AID 1347125); conditions: Rh18 rhabdomyosarcoma cells, viability; series mostly up to 45.9 µM; further: nearly all actives have a fitted effect of over 55% in size
Method in brief: as §1

SMILES	Potency
Cc1cccc(N(C)C(=S)Oc2ccc3ccccc3c2)c1	inactive
CC(C)C[C@H](NC(=O)[C@H](CCc1ccccc1)NC(=O)CN1CCOCC1)C(=O)N[C@@H](Cc1ccccc1)C(=O)N[C@@H](CC(C)C)C(=O)[C@@]1(C)CO1	46.5 nM (active)
N=C(N)c1ccc(OCCCCCOc2ccc(C(=N)N)cc2)cc1	inactive
CNCC[C@H](Oc1cccc2ccccc12)c1cccs1	inactive
S=P(N1CC1)(N1CC1)N1CC1	inactive
O=C(NCC1CN(c2ccc(N3CCOCC3=O)cc2)C(=O)O1)c1ccc(Cl)s1 (configuration not stated)	inactive
CCOC(=O)c1ccc(C#Cc2ccc3c(c2)C(C)(C)CCS3)nc1	inactive
COC(=O)Nc1nc2ccc(C(=O)c3ccccc3)cc2[nH]1	inactive
Nc1nc(N)nc(-c2cc(Cl)ccc2Cl)n1	inactive
COc1cc([C@@H]2c3cc4c(cc3[C@H](O)[C@H]3COC(=O)[C@H]23)OCO4)cc(OC)c1OC	inactive

experiment: qHTS of pediatric cancer cell lines to identify multiple opportunities for drug repurposing: Confirmatory screen for Rh30 cells (AID 1347126); conditions: Rh30 rhabdomyosarcoma cell viability; series mostly up to 45.9 µM; further: nearly all actives have a fitted effect of over 55% in size
Method in brief: as §1

SMILES	Potency
Cc1cccc(N(C)C(=S)Oc2ccc3ccccc3c2)c1	inactive
CC(C)C[C@H](NC(=O)[C@H](CCc1ccccc1)NC(=O)CN1CCOCC1)C(=O)N[C@@H](Cc1ccccc1)C(=O)N[C@@H](CC(C)C)C(=O)[C@@]1(C)CO1	117 nM (active)
CNCC[C@H](Oc1cccc2ccccc12)c1cccs1	inactive
S=P(N1CC1)(N1CC1)N1CC1	inactive
O=C(NCC1CN(c2ccc(N3CCOCC3=O)cc2)C(=O)O1)c1ccc(Cl)s1 (configuration not stated)	inactive
COC(=O)Nc1nc2ccc(C(=O)c3ccccc3)cc2[nH]1	inactive
Nc1nc(N)nc(-c2cc(Cl)ccc2Cl)n1	inactive
COc1cc([C@@H]2c3cc4c(cc3[C@H](O)[C@H]3COC(=O)[C@H]23)OCO4)cc(OC)c1OC	inactive
COc1cc(NCc2ccc3nc(N)nc(N)c3c2C)cc(OC)c1OC	4650 nM (active)
